Data from PubChem BioAssay.
Records with an inconclusive call do not appear. Active and inactive are the calls of the source.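 The calls were made as follows, unless noted: active = inhibition above 54%, about 3 SD of non-fluorescent compounds; inactive = the rest.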 Peptide text beside a SMILES is read from it. * marks the point of attachment. Boc = CC(C)(C)OC(=O)*

Key:
[1] = rapamycin-like changes in RPL19A-GFP expression – cell-based, S. cerevisiae, multiplex flow cytometry, primary screen (AID 1862; in the data active = percent of DMSO control GFP below about 86%;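 also: lower values mimic rapamycin by blocking the RPL19A rise seen in DMSO cells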); settings: S. cerevisiae RPL19A-GFP strain, flow cytometry fluorescence, 3 h; at 10 µM; stronger effect = lower value
[2] = TOR pathway GLN3 branch reporter MEP2-GFP changes – S. cerevisiae, multiplex flow cytometry, primary screen (AID 1867;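 active = GFP response, as percent of the DMSO control, above the screen-wide mean plus 3 SD, about 139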;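 also: median GFP channel fluorescence of barcode-gated MEP2-GFP cells measured by flow cytometry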); settings: S. cerevisiae MEP2-GFP strain, 3 h, at 10 µM, stronger effect = higher value, 100% means same as DMSO wells
[3] = TOR pathway RTG branch CIT2 reporter changes – S. cerevisiae, GFP fusion, multiplex flow cytometry, primary screen (AID 1870;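 active = percent response above a set limit, the screen-wide mean plus 3 SD, cut at about 130% in these data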;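 also: barcoded CIT2-GFP strain pooled with four other GFP strains with rapamycin as positive control; median GFP fluorescence per well over plate mean of DMSO wells so 100% = DMSO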); settings: S. cerevisiae CIT2-GFP expression, 3 h, at 10 µM, stronger effect = higher value
[4] = TOR pathway LAP4-GFP level changes – S. cerevisiae, multiplex flow cytometry, primary screen (AID 1873;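 active = GFP signal, as percent of the solvent control, above the screen mean plus 3 SD, about 149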); settings: S. cerevisiae LAP4-GFP expression, 3 h, at 10 µM, stronger effect = higher value
[5] = yeast AGP1-GFP level changes, GLN3 branch – cell-based, multiplex flow cytometry, S. cerevisiae, primary screen (AID 1887;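 active = GFP signal above the screen-wide mean plus 3 SD, that is over about 124.5% of the solvent control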;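 also: AGP1-GFP fusion strain of S. cerevisiae within a five-strain barcoded multiplex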); settings: 3 h, at 10 µM, stronger effect = higher value
[6] = reduced mouse 2C T cell binding to pMHC/ICAM-1 vesicles – MLPCN validation set, flow cytometry, LFA-1/ICAM-1 modulator project, pilot screen (AID 2523;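 active = response below a set limit, under 55% cells CD8-positive and vesicle-bound, and CD8 cells' 90th-percentile brightness under 279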;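 as to vesicle binding response: mean PE anti-B7-1 fluorescence of CD8+ cells relative to row control; 100% = QL9-loaded vesicles with DMSO vehicle in the same plate row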); settings: 2C mouse CD8+ T cells, at 7 µM, stronger effect = lower value; double positive events: measured here: CD8+/vesicle+ event percentage
[7] = biological target: Integrin beta-1 (Homo sapiens) + Integrin alpha-4 (Homo sapiens) (UniProt P13612+P05556); assay: alpha4beta1 integrin LIBS antibody binding reduction – U937 cells, HUTS-21 mAb, flow cytometry, validation set, VLA-4 allosteric modulator project, pilot screen (AID 2674;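 active = inhibition above 50%, about 3 SD of the validation set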;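 also: antibody binding induced by the VLA-4 ligand LDV present at three times its Kd; 0% = LDV ligand with antibody and no compound and 100% = antibody without LDV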); settings: HUTS-21 LIBS mAb binding, at 6.7 µM, stronger effect = higher value, binding induced by LDV ligand
Integrin beta-1 (Homo sapiens) + Integrin alpha-4 (Homo sapiens), sequence (P05556 whole entry, looked up): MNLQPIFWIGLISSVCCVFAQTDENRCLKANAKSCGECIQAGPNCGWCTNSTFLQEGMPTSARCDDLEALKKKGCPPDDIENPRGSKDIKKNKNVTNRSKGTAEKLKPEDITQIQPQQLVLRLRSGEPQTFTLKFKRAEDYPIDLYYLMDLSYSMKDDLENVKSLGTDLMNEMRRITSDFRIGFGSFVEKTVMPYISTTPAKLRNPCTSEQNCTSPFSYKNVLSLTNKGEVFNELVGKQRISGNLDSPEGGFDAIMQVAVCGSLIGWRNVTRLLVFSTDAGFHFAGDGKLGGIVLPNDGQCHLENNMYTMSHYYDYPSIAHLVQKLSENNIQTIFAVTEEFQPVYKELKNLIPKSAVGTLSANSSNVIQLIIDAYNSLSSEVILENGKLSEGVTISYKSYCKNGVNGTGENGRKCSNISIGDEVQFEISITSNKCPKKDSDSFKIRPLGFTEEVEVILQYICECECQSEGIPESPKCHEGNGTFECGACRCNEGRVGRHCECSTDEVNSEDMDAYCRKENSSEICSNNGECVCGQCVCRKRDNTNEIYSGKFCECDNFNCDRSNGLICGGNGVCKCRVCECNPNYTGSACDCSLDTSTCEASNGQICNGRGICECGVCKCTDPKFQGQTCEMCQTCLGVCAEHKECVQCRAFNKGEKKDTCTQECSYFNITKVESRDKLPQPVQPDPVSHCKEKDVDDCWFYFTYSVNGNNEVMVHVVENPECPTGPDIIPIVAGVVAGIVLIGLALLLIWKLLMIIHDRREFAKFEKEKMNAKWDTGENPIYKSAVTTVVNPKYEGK
Integrin beta-1 (Homo sapiens) + Integrin alpha-4 (Homo sapiens), sequence (P13612 whole entry, looked up): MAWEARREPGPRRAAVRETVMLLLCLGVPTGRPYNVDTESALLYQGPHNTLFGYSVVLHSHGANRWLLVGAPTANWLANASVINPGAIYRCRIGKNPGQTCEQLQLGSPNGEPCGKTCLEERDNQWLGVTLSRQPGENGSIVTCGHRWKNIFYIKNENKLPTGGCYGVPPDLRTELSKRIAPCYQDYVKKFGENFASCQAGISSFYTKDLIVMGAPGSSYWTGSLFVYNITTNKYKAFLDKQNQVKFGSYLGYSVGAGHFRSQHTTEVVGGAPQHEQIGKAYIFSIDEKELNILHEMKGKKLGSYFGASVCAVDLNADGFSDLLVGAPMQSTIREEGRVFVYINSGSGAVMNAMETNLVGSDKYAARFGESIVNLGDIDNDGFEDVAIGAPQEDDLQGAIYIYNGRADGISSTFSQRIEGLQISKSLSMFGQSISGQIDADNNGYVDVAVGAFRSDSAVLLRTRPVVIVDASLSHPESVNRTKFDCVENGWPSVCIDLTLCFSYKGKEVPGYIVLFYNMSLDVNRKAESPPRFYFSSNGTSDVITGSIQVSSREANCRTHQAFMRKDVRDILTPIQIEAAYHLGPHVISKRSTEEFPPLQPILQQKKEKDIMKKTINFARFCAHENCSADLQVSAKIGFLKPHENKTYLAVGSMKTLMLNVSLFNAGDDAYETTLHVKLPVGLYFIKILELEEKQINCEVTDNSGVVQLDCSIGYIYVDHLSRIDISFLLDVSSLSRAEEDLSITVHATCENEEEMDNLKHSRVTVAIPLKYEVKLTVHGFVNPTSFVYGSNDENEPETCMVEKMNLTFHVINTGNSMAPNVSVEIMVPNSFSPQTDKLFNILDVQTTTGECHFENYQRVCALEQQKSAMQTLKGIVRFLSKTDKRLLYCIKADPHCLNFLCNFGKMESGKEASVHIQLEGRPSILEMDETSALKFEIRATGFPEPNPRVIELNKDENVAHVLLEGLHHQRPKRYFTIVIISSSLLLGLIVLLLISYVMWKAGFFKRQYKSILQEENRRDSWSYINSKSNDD

[8] = calorie-restriction mimetic ROS inhibitors, yeast – validation compound set, pilot screen (AID 2706;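 active = superoxide response below 65% of plate, a cut near 3 SD across the whole screen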;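 also: yeast exposed to compound for one week at 30 degrees C before staining; 100% = mean of all compound wells on the same plate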); settings: S. cerevisiae aging, superoxide DHE fluorescence; at 10 µM, stronger effect = lower value
[9] = biological target: Beta-adrenergic receptor kinase 1 (Homo sapiens) (UniProt P25098); assay: GRK2 binders displacing RNA aptamer, biochemical, validation, human GRK2, bead flow cytometry (AID 488806;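 active = aptamer binding inhibition above 30%, about 3 SD of noise from non-fluorescent compounds; inactive = inhibition at or below 30%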); settings: bead-bound GRK2, FAM-aptamer displacement, at 10 µM, stronger effect = higher value
Beta-adrenergic receptor kinase 1 (Homo sapiens), sequence (P25098 whole entry, looked up, the tested form may be a part): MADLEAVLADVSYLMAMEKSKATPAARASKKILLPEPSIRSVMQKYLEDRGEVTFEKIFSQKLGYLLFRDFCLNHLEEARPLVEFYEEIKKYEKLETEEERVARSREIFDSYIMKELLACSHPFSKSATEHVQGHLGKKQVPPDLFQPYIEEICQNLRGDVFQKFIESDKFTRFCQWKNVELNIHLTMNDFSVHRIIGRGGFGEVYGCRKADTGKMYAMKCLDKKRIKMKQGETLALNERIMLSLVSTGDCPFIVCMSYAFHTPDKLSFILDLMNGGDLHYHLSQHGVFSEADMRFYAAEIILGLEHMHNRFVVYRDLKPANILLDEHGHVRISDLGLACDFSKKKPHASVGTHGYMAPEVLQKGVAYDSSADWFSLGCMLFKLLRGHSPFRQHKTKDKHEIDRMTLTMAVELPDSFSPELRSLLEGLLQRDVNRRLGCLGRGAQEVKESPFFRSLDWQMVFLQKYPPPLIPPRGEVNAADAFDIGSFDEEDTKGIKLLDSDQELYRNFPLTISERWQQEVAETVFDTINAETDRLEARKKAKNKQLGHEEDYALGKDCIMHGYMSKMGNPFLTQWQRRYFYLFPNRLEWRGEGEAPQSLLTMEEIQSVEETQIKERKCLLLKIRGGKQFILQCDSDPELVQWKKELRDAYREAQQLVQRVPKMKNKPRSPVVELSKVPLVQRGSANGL

[10] = biological target: AP-2 complex subunit beta (Homo sapiens) (UniProt P63010); assay: beta-arrestin/AP2 interaction blockers – biochemical, validation set, GST-AP2 beads, flow cytometry, pilot screen (AID 504541); settings: FITC arrestin peptide, at 10 µM, stronger effect = higher value, AP2 beta2 appendage fragment, R879A mutant;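 also: AP2 carries R879A mutation and is captured from E. coli lysate; bead-bound FITC arrestin peptide fluorescence measuring arrestin peptide binding to AP2; 0% = DMSO wells and 100% = excess unlabeled arrestin peptide control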
AP-2 complex subunit beta (Homo sapiens), sequence (P63010 whole entry, looked up, the tested form may be a part, one chain of several): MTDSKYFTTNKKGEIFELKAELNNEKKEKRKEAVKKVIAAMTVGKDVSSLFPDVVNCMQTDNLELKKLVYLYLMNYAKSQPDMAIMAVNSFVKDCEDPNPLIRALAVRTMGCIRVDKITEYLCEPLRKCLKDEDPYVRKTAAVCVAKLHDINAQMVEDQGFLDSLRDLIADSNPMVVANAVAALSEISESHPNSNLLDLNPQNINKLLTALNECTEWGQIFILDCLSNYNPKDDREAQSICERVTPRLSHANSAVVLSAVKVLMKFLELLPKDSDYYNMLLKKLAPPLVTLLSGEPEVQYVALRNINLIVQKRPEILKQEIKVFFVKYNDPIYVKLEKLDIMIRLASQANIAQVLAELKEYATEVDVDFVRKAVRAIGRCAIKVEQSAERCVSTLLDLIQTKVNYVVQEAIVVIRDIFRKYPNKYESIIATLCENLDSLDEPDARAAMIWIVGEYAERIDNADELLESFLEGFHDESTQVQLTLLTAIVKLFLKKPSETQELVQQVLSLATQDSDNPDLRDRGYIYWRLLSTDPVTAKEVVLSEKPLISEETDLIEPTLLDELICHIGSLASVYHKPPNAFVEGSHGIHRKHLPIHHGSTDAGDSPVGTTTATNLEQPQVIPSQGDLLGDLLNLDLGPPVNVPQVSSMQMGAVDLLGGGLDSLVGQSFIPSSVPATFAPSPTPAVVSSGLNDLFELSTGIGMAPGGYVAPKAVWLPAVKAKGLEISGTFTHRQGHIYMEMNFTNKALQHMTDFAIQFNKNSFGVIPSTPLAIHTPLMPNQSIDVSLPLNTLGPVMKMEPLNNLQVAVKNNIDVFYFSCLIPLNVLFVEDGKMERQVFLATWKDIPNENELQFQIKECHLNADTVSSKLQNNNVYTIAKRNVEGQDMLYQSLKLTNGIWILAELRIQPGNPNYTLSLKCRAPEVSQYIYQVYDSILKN

[11] = cytosolic pH regulators acting via V-ATPase – S. cerevisiae, pHLuorin, HTS validation (AID 504600; in the data active = response above about 15%;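 also: plate controls were DMSO for no effect and reference compound for full effect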); settings: V-ATPase proton transport, at 10 µM, stronger effect = higher value
[12] = tested on: anti-desmoglein-3 scFv antibody binding to human DSG3; assay: blockers of pathogenic pemphigus antibody–desmoglein-3 binding – biochemical, validation compound set, bead-based, flow cytometry, pilot screen (AID 588368;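 active = binding below the plate cutoff, the plate median minus 3 SD, with a reading above zero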;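 also: signal is the median channel fluorescence of bead-bound GFP antibody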); settings: Protein G beads, DSG3-Fc, scFv-GFP binding, at 10 µM, stronger effect = lower value
[13] = Nile Red efflux blockade in pump-expressing yeast – validation compound set, multiplex, phenotypic, pilot screen (AID 588506;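 active = efflux inhibition above 0.42, the validation set average plus 4 SD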;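 also: Nile Red retained in cells so higher fluorescence means more efflux inhibition; 0 = negative control wells and 1 = enniatin B 25 µM full block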); settings: S. cerevisiae pump-expressing triplex, Nile Red efflux flow cytometry; at 10 µM; stronger effect = higher value; the pumps come from Candida albicans
[14] = biological target: ATP-binding cassette sub-family B member 6 (Homo sapiens) (UniProt Q9NP58); assay: blockers of ABCB6-driven porphyrin uptake – K562-ABCB6 cells, flow cytometry, validation set, pilot screen (AID 588550;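 active = inhibition above the screen-wide mean plus 3 SD, about 51%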;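 also: 0% = DMSO wells and 100% = benzethonium chloride 70 µM positive control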); settings: K562-ABCB6 porphyrin accumulation, 1 h, at 10 µM, stronger effect = higher value
ATP-binding cassette sub-family B member 6 (Homo sapiens), sequence (Q9NP58 whole entry, looked up): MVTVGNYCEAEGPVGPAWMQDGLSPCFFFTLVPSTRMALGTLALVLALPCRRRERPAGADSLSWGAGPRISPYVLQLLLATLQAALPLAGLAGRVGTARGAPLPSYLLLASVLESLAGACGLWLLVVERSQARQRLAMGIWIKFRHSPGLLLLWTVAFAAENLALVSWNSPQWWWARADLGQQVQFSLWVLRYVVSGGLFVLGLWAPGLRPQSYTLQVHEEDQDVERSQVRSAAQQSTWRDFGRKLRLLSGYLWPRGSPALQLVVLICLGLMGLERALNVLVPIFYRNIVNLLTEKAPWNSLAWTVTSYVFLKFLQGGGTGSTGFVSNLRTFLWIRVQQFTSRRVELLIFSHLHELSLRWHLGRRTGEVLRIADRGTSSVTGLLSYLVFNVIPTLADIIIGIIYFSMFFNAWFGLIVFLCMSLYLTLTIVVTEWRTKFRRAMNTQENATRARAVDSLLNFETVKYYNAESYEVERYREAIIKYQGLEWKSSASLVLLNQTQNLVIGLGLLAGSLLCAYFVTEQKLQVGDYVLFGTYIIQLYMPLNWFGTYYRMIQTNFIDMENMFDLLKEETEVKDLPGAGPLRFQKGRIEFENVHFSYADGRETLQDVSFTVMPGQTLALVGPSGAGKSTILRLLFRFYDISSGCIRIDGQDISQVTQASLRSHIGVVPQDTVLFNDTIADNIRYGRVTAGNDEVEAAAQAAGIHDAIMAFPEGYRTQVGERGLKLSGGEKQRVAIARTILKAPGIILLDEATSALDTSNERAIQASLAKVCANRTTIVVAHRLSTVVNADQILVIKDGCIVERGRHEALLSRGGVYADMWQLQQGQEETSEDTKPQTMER

[15] = AML differentiation inducers, ER-HoxA9 marrow cells – cell-based, GFP/MAC1 double positive, flow cytometry, validation set, primary screen (AID 588685;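 active = differentiation response of at least 50%, scaled between solvent and reference control, from cells with both markers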;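 also: compound exposure lasts four days before antibody staining and flow analysis; 0% = DMSO wells and 100% = 5 µM fulvestrant positive control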); settings: stronger effect = higher value, normalized: vehicle 0, fulvestrant 100

SMILES	percent of DMSO control GFP [1]	GFP response vs DMSO [2]	percent response of DMSO control [3]	GFP response vs DMSO [4]	GFP response, % of DMSO [5]	double positive events [6] [%]	vesicle binding response [6]	inhibition [7]	superoxide response (% of plate) [8]	aptamer binding inhibition [9]	inhibition [10]	response [11]	binding (% of control) [12]	efflux inhibition (fraction of control) [13]	inhibition [14]	differentiation response [15]
O=C(O)/C=C/c1ccc(O)c(O)c1	101% (inactive)	104% (inactive)	106% (inactive)	95.4% (inactive)	99.9% (inactive)	52.4	173% (inactive)	23.1% (inactive)	106% (inactive)	8% (inactive)	4.2% (inactive)	-0.83% (inactive)	95.4% (inactive)	0.18 (inactive)	4% (inactive)	-0.2% (inactive)
NC(=O)OCC(COC(N)=O)c1ccccc1	104% (inactive)	98.9% (inactive)	102% (inactive)	92.3% (inactive)	103% (inactive)	58.1	160% (inactive)	1.62% (inactive)	92.5% (inactive)	4% (inactive)	-15.7% (inactive)	-9.57% (inactive)	103% (inactive)	-0.09 (inactive)	5% (inactive)	-1.82% (inactive)
CC(C)(C)c1csc(N/N=C/c2cccnc2)n1	99% (inactive)	106% (inactive)	95.9% (inactive)	107% (inactive)	87.4% (inactive)	53.8	163% (inactive)	17.5% (inactive)	96% (inactive)	5% (inactive)	5.38% (inactive)	1.92% (inactive)	99.3% (inactive)	-0.12 (inactive)	7% (inactive)	4.64% (inactive)
O=C(O)c1cccnc1	103% (inactive)	105% (inactive)	96.9% (inactive)	101% (inactive)	105% (inactive)	54.3	137% (inactive)	13.8% (inactive)	94.8% (inactive)	4% (inactive)	-4.36% (inactive)	4.12% (inactive)	101% (inactive)	0.29 (inactive)	16% (inactive)	20.8% (inactive)
Cc1cnc(C(=O)N2CCCC(C(=O)c3ccc(Cl)cc3C)C2)cn1 (stereo not given)	104% (inactive)	99.9% (inactive)	105% (inactive)	96.4% (inactive)	101% (inactive)	50	175% (inactive)	-2.11% (inactive)	109% (inactive)	2% (inactive)	21.9% (inactive)	2.89% (inactive)	101% (inactive)	0.18 (inactive)	-25% (inactive)	-18% (inactive)
C[C@@H]1C[C@H]2[C@@H]3CCC4=CC(=O)C=C[C@]4(C)[C@@]3(F)[C@@H](O)C[C@]2(C)[C@@]1(O)C(=O)COP(=O)(O)O	104% (inactive)	98.9% (inactive)	101% (inactive)	83.3% (inactive)	93% (inactive)	53.3	126% (inactive)	20.3% (inactive)	106% (inactive)	2% (inactive)	-3.37% (inactive)	4.69% (inactive)	96.9% (inactive)	-0.09 (inactive)	10% (inactive)	-13.1% (inactive)
COc1ccc2cc(CCC(C)=O)ccc2c1	101% (inactive)	103% (inactive)	93% (inactive)	101% (inactive)	85.2% (inactive)	55.4	150% (inactive)	2.56% (inactive)	86.7% (inactive)	2% (inactive)	-2.69% (inactive)	-0.19% (inactive)	108% (inactive)	0.63 (active)	4% (inactive)	0% (inactive)
CC(=O)Oc1ccc(C(=O)O)cc1OC(C)=O	98% (inactive)	104% (inactive)	104% (inactive)	99.4% (inactive)	98.4% (inactive)	59.1	164% (inactive)	-3.04% (inactive)	98.2% (inactive)	4% (inactive)	-6.29% (inactive)	0.26% (inactive)	105% (inactive)	-0.01 (inactive)	6% (inactive)	1.41% (inactive)
C=CCc1ccccc1OCC(O)CNC(C)C (stereo not given)	103% (inactive)	107% (inactive)	104% (inactive)	108% (inactive)	118% (inactive)	61.2	209% (inactive)	-11.3% (inactive)	96.7% (inactive)	-32% (inactive)	-4.94% (inactive)	0.57% (inactive)	107% (inactive)	0.12 (inactive)	-2% (inactive)	-11.9% (inactive)
Cc1cc(-c2nn(-c3ccccc3F)cc2CN2CCC(O)CC2)c(C)s1	102% (inactive)	98.9% (inactive)	104% (inactive)	93.3% (inactive)	95.5% (inactive)	47.2	132% (inactive)	-7.7% (inactive)	93.1% (inactive)	4% (inactive)	-9.39% (inactive)	0.7% (inactive)	98.3% (inactive)	-0.35 (inactive)	10% (inactive)	-30.9% (inactive)
COc1cc(=O)n(C)c2ccccc12	93.5% (inactive)	99.9% (inactive)	97.9% (inactive)	90.3% (inactive)	93.7% (inactive)	54.6	136% (inactive)	7.22% (inactive)	103% (inactive)	3% (inactive)	28% (inactive)	3.71% (inactive)	96.9% (inactive)	0.33 (inactive)	3% (inactive)	-1.82% (inactive)
CN1CCCC(OC(=O)c2ccc3c(c2)OCCO3)C1 (stereo not given)	101% (inactive)	106% (inactive)	108% (inactive)	82.3% (inactive)	96.3% (inactive)	58.8	175% (inactive)	-8.64% (inactive)	100% (inactive)	0% (inactive)	2.71% (inactive)	-2.88% (inactive)	96% (inactive)	0.41 (inactive)	8% (inactive)	1.41% (inactive)
CC(C)CC(NC(=O)C1CCCN1C(=O)OC(C)(C)C)C(=O)NCC(N)=O (stereo not drawn) (Boc-Pro-Leu-Gly-NH2; configuration not given here)	97.3% (inactive)	98.9% (inactive)	92% (inactive)	94.3% (inactive)	91.8% (inactive)	62.8	171% (inactive)	-3.97% (inactive)	89.5% (inactive)	4% (inactive)	-1.69% (inactive)	-1.76% (inactive)	102% (inactive)	0.18 (inactive)	8% (inactive)	19.2% (inactive)
COc1ccc(C2C(=O)c3ccccc3C2=O)cc1	97.8% (inactive)	101% (inactive)	102% (inactive)	111% (inactive)	94.8% (inactive)	55.9	198% (inactive)	0.69% (inactive)	96.8% (inactive)	1% (inactive)	-15.3% (inactive)	-9.82% (inactive)	95.6% (inactive)	-0.24 (inactive)	4% (inactive)	-18% (inactive)
CCOC(=O)C1(CCCc2ccccc2)CCN(C2CCN(C(C)=O)CC2)CC1	97.1% (inactive)	101% (inactive)	99.8% (inactive)	92.3% (inactive)	92.4% (inactive)	52	138% (inactive)	-12.4% (inactive)	103% (inactive)	9% (inactive)	12.5% (inactive)	-6.58% (inactive)	109% (inactive)	0.37 (inactive)	9% (inactive)	-13.1% (inactive)
CCS(=O)(=O)CCn1c([N+](=O)[O-])cnc1C	96.4% (inactive)	106% (inactive)	95.9% (inactive)	94.3% (inactive)	97.8% (inactive)	47.3	136% (inactive)	12.8% (inactive)	108% (inactive)	8% (inactive)	-4.86% (inactive)	5.33% (inactive)	99.1% (inactive)	0.18 (inactive)	4% (inactive)	-5.05% (inactive)
CC(=O)OCC(=O)[C@@]12OC(C)(C)O[C@@H]1C[C@H]1[C@@H]3C[C@H](F)C4=CC(=O)C=C[C@]4(C)[C@@]3(F)[C@@H](O)C[C@@]12C	104% (inactive)	107% (inactive)	106% (inactive)	100% (inactive)	105% (inactive)	64.6	212% (inactive)	3.49% (inactive)	94.7% (inactive)	0% (inactive)	2.71% (inactive)	1.38% (inactive)	91.8% (inactive)	0.03 (inactive)	8% (inactive)	19.2% (inactive)
CCc1cc(=O)oc2cc(C)c(CN3CCCC(C)C3)c(O)c12 (stereo not given)	102% (inactive)	103% (inactive)	103% (inactive)	84.3% (inactive)	94.9% (inactive)	52.2	161% (inactive)	-5.84% (inactive)	105% (inactive)	2% (inactive)	26.7% (inactive)	-0.18% (inactive)	73.4% (inactive)	0.18 (inactive)	5% (inactive)	-18% (inactive)
CCOC(=O)c1ccc(N2C(=O)C(CC(N)=O)N(CCc3ccc(OC)c(OC)c3)C2=S)cc1 (stereo not given)	96.9% (inactive)	105% (inactive)	94.9% (inactive)	96.4% (inactive)	88.8% (inactive)	46.3	153% (inactive)	-10.5% (inactive)	107% (inactive)	2% (inactive)	18.9% (inactive)	1.03% (inactive)	97.2% (inactive)	0.75 (active)	21% (inactive)	-21.2% (inactive)
COC1(C)CC2C(CC1OC(=O)c1cc([N+](=O)[O-])cc([N+](=O)[O-])c1)C2(C)C (stereo not given)	104% (inactive)	99.9% (inactive)	106% (inactive)	178% (active)	74.2% (inactive)	52.4	222% (inactive)	-3.97% (inactive)	114% (inactive)	5% (inactive)	-6.29% (inactive)	3.54% (inactive)	99.3% (inactive)	-0.35 (inactive)	9% (inactive)	-18% (inactive)
